Bioassay records (PubChem)
Pol beta inh = qHTS Assay for Inhibitors of DNA Polymerase Beta; P06746; Pol beta primer extension/strand displacement, fluorescence kinetic; Potency, µM (titrated, usually from 114 µM), for inactives: at the highest dose activity change, negative = inhibition, most hits filed as inhibitors; actives 1.3% (n = 340,000); note: potency is the fitted concentration of half-maximal effect; % is set by controls: 0 for no effect and ±100 for the full control effect
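Enzyme-only controls used 10 nM Pol beta; buffer lacking enzyme served as negative control. Compound preincubated 15 min, then 50 nM substrate added; 0 and 10 min reads at room temperature.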
FEN1 inh = qHTS Assay for the Inhibitors of Human Flap endonuclease 1 (FEN1) | actives 0.35% (n = 390,000) | Potency, µM (top dose mostly 114 µM), for inactives: top-dose activity change, negative = inhibition, usual class: inhibitors | Recombinant FEN1 flap cleavage, fluorescence, 15 min | P39748 | AID 588795, 2011; note: potency is the fitted concentration of half-maximal effect; % is set by controls: 0 for no effect and ±100 for the full control effect; nearly all actives have a fitted effect of over 65% in size
Target sequence (P39748 whole entry, looked up): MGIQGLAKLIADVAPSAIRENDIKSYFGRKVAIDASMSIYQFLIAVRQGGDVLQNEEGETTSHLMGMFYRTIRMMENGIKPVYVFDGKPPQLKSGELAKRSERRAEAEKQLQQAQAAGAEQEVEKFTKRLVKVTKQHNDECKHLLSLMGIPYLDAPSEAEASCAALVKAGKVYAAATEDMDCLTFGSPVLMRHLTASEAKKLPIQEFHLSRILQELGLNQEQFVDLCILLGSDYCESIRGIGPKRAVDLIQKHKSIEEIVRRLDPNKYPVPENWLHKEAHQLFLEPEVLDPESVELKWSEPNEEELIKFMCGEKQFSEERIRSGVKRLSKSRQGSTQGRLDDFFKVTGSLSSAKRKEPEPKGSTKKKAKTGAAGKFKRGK
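Concentration–response screening of FEN1 (10 nM): 15 min compound preincubation at room temperature, reaction started with 50 nM substrate and read at 0 and 15 min. Corrected, normalized data were fitted by a four-parameter Hill equation.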
Pol iota inh = qHTS for Inhibitors of Polymerase Iota; DNA polymerase iota (Homo sapiens), Q9UNA4; Pol iota fluorescent replication assay, 10 min; Potency, µM (series often up to 115 µM), for inactives: at the top dose activity, negative = inhibition, actives largely listed as inhibitors; actives 1% (n = 390,000); AID 588590, 2011; note: potency is the fitted concentration of half-maximal effect
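Fluorescent replication assay read twice, at 0 min and 10 min after adding 50 nM (final) substrate. Enzyme (10 nM) and compounds were first incubated 15 min at room temperature; enzyme-free buffer wells were negative controls.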
PI5P4Ka inh = qHTS for Inhibitors of phosphatidylinositol 5-phosphate 4-kinase (PI5P4K) | PI5P4Kalpha enzyme, ADP-Glo luminescence, 60 min; hits give low values | max response, % | actives 1.2% (n = 330,000) | AID 652105, 2013; active = max response of -50% or lower; inconclusive = between -30% and -50%; inactive = -30% or higher; note: value at the top dose of about 77 µM; % is set by controls: 0 for no effect and ±100 for the full control effect
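Controls without substrate or without enzyme flank wells where PI5P4Kalpha converts substrate using 5 microM ATP (final). Incubation lasts 60 minutes at room temperature; ADP formed is read by ADP-Glo luminescence.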
Pol kappa inh = qHTS for Inhibitors of Polymerase Kappa; Potency, µM (doses to about 107 µM), for the others: top-dose activity, negative = inhibition, hits mostly inhibitors; purified Pol kappa, fluorescent DNA synthesis assay, 10 min; AID 588579, 2011; actives 0.53% (n = 400,000); note: potency is the fitted concentration of half-maximal effect; % is set by controls: 0 for no effect and ±100 for the full control effect
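50 nM final substrate added after 15 min RT preincubation of 10 nM Pol kappa with compound; fluorescence read at 0 and 10 min.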
POLH inh = qHTS for Inhibitors of Polymerase Eta; AID 588591, 2011; recombinant Pol eta, fluorescent DNA replication assay; DNA polymerase eta (Homo sapiens), Q9Y253; Potency, µM (doses to about 114 µM), for inactives: at the top dose activity change, negative = inhibition, most hits filed as inhibitors; actives 1.2% (n = 390,000); note: potency is the fitted concentration of half-maximal effect; % is set by controls: 0 for no effect and ±100 for the full control effect
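Pol eta at 10 nM preincubated with compounds 15 min at room temperature; reaction started with fluorescent substrate (50 nM final) and read kinetically at 0 and 10 min.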
Active calls of the source: *; ? = inconclusive; / = no result given; ! = not active in a repeat; [ ] = dose if it differs, or a comment. A selection: hits, their analogues and other compounds. The true share with any hit is near 2.8%. Unless noted, calls come from the whole dose curve; as a rule, active = well fitted curve in the direction sought with a large enough effect; inconclusive = small, poorly fitted or top-dose-only effect, or another doubt; inactive = no such curve, though single readings can be large; an effect the other way counts as inactive or inconclusive.

SMILES	Pol beta inh	FEN1 inh	Pol iota inh	PI5P4Ka inh	Pol kappa inh	POLH inh
O=C(N/N=C/c1ccc(O)c(O)c1)c1ccc(CSc2cccc3cccnc23)cc1	3.2µM*	?	?	-28	?	3.5µM*
Cc1nn(CCCC(=O)NCCc2ccc(Cl)cc2)c(=O)c2c1sc1ccccc12	?	45µM*	27%	/	?	-14%
Cc1ccc(/C=N\NC(=O)Cc2cccn2C)o1	7%	5%	79µM*	0	-19%	-13%
Cc1cc(C)cc(OCC(=O)NCC2(N3CCOCC3)CCCCC2)c1	-1%	1%	-11%	/	-1%	5%
CCC1=NN2C(=N)/C(=C\c3cccn3-c3ccc(C)cc3C)C(=O)N=C2S1	40µM*	?	?	-25	-26%	50µM*
Cc1ccc(-n2c(=O)c3c(cnn3C)n(CC(=O)Nc3cccc(Cl)c3)c2=O)cc1	17%	-11%	-3%	/	-1%	-5%
COc1ccc(S(=O)(=O)c2nnn(-c3ccc(C(C)C)cc3)c2C)cc1	?	-1%	-4%	/	-28%	?
COc1ccccc1NS(=O)(=O)c1cccc(-n2c(O)c(C=Nc3ccccc3C(=O)O)c3ccccc3c2=O)c1	56µM*	79µM*	?	-69*	-42%	20µM*
Cc1cc2nc(-c3ccc(SCC(=O)Nc4ccc(S(=O)(=O)NC5CC5)cc4)nc3)[nH]c2cc1C	?	-1%	?	-15	-6%	?
CCOc1ccc(CCNC(=O)c2nnn(CC(=O)Nc3ccc(OC)cc3)c2N)cc1OCC	16%	-7%	25%	5	-5%	-5%
N#CC1=C(N)Oc2n[nH]c(-c3ccccc3)c2C1c1cccnc1 (centres undefined)	-17%	-1%	?	?	-2%	8%
CCN1/C(=C/C=C/c2sc3ccccc3[n+]2CC)Sc2ccccc21	/	3%	?	-19	11µM*!	40µM*
O=S(=O)(NCC(O)COCc1ccco1)c1cccs1 (centres undefined)	22µM*	2%	22µM*	?	35µM*	20µM*
O=C(O)c1ccc(S(=O)(=O)c2ccc([N+](=O)[O-])cc2[N+](=O)[O-])cc1	8%	-15%	1.1µM*	1	-23%	79µM*
O=C(Cn1ncc(Cl)c(Cl)c1=O)Nc1ccc2c(c1)OCO2	/	18%	?	-52*	-4%	?
CCOC(=O)c1cc2c(=O)n3ccccc3nc2n(Cc2ccco2)c1=NC(=O)c1ccccc1Br	?	?	14µM*	/	89µM*	?
CCC(C(=O)O)n1c2ccccc2c2cn[nH]c(=O)c21 (centres undefined)	22µM*	-12%	-9%	-2	-31%	?
Cc1ccc(/C=C/C(=O)N2CCN(S(=O)(=O)c3ccc(C)c(C)c3)CC2)o1	-3%	6%	?	-74*	-5%	-18%
Brc1ccc(-c2nn3c(-c4ccco4)nnc3s2)o1	45µM*	?	?	/	?	?
CCn1c(SCC(=O)Nc2sc3c(c2C#N)CCCC3)nnc1-c1ccco1	-2%	-2%	-1%	-10	10%	-6%
COC(=O)CCCC1=CC2=CC(=O)C(C)(OC(=O)c3cccs3)C(=O)C2=CN1C1CCCC1 (centres undefined)	6%	10%	?	0	-8%	1%
COc1cc(/C=N/NC(=O)c2ccncc2)ccc1OCC(=O)Nc1ccccc1	0%	9%	-19%	2	-6%	9%
O=C1CCCN2N=C(SCC(=O)Nc3nc4ccccc4s3)SC2=N1	?	-5%	-24%	-8	-22%	-17%
CCSc1nnc(NC(=O)CC)s1	18%	16%	-15%	6	-9%	-2%
NC(=O)c1cc(N2C(=O)C=CC2=O)ccc1Cl	18%	4%	-3%[58.9 µM]	/	-18%	2%
